Assay outcomes from PubChem BioAssay.
The list is not random: actives were taken first. Their share in the collection is about 5.7%.
TGFb inhibitor: inhibitors of TGF-b signaling. hit rate 1.2% among 410,000. HepG2 CAGA-GFP TGF-b/SMAD3 reporter, GFP fluorescence, 18 h; TGF-beta stimulated, 500 pg/mL final. Potency, µM (titrated, usually from 46.1 µM), for inactives: at the highest dose activity, negative = inhibition, actives largely listed as inhibitors. AID 588855; note: potency is the fitted concentration of half-maximal effect; % is set by controls: 0 for no effect and ±100 for the full control effect; nearly all actives have a fitted effect of over 65% in size
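GFP signal (ex488/em500-530) from TGF-beta-stimulated HEPG2 CAGA-GFP cells, 500 pg/mL final, 18 h at 37 degrees C in DMEM plus 1% FBS, normalized to unstimulated and DMSO-stimulated controls.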
IL1B secr inh: inflammasome signaling inhibition, IL-1 beta readout; activity change, % at 57.5 µM; hit rate 4.7% among 360,000; THP-1 LPS/ATP IL-1B secretion, AlphaLISA, 16 h; active compounds read low; in the data active = activity change below about -50%; inconclusive = mostly about -30% to -49%; note: % is set by controls: 0 for no effect and ±100 for the full control effect
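Secreted IL-1B measured by AlphaLISA bead assay after 16 h compound exposure of THP-1 cells; compounds (final up to 57.5 uM) added 1 h before LPS (250 ng/mL) and ATP (1.25 mM) stimulation; lower signal means less secretion.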
HepG2 tox: HepG2 cytotoxicity, counter-screen for TGF-b inhibitors; HepG2 CAGA-GFP viability, ATP luminescence, 18 h; Potency, µM (series often up to 46.1 µM), without a hit: top-dose activity change, negative = cytotoxicity, hits mostly cytotoxic; hit rate 0.76% among 410,000; AID 588856; note: potency is the fitted concentration of half-maximal effect
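HepG2 CAGA-GFP cells (1000/well, DMEM with 1% FBS) received compound, then TGF-beta at 500 pg/mL final, and were incubated 18 hours at 37 degrees C. Viability was read by CellTiter-Glo luminescence. Media-only wells were set as complete cell-killing and DMSO as no toxicity.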
ATXN2 expr inh: reduces ATXN2 reporter expression in HEK-293 cells; HEK-293 ATXN2-luciferase reporter, luminescence, 24 h; Potency, µM (doses to about 57 µM), for the others: at the top dose activity change, negative = inhibition, most hits filed as inhibitors; hit rate 0.72% among 360,000; AID 1745845; note: potency is the fitted concentration of half-maximal effect; % is set by controls: 0 for no effect and ±100 for the full control effect; nearly all actives have a fitted effect of over 55% in size
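ATXN2-luciferase reporter cells (luciferase flanked by upstream and downstream ATXN2 gene portions) were treated 24 h at 37 °C with compounds at up to 57 uM. SteadyGlo luminescence gave expression; GF-AFC fluorescence gave viability.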
ATXN viability: reduces viability in counter-screen for ATXN expression inhibitors; Potency, µM (doses to about 56.7 µM), most hits filed as cytotoxic; hit rate 0.49% among 400,000; AID 651635; S2 cells (HEK-293 line with an ATXN2-luciferase reporter) viability, CellTiter-Fluor protease fluorescence, 24 h; note: potency is the fitted concentration of half-maximal effect; nearly all actives have a fitted effect of over 40% in size
Active calls of the source: *; i = inactive; ? = inconclusive; · = no result shown; ! = not active in a repeat; [ ] = another dose, or the depositor's remark. Unless noted, calls come from the whole dose curve; as a rule, active = well fitted curve in the direction sought with a large enough effect; inconclusive = small, poorly fitted or top-dose-only effect, or another doubt; inactive = no such curve, though single readings can be large; an effect the other way counts as inactive or inconclusive.

SMILES	TGFb inhibitor	IL1B secr inh	HepG2 tox	ATXN2 expr inh	ATXN viability
C=CC[C@@H](CC(=O)N[C@@H](CO)Cc1ccccc1)C(=O)N[C@H](COC(=O)[C@@H](CC=C)CC(=O)OC(C)(C)C)Cc1c[nH]c2ccccc12	?	?	-51%	?	·
C=CS(=O)(=O)c1ccc(Oc2ccc(S(=O)(=O)C=C)cc2)cc1	0%	-105*	3.2µM*	8.9µM*	5µM*
CCN1CCN(c2ccc(NC(=O)c3cccc(OCc4ccccc4)c3)cc2)CC1	?	-80*	-48%	-1%	i
CCOc1ccccc1CNC(=O)CN1C(=O)CCc2cc(S(=O)(=O)N3CCCCC3)ccc21	-6%	·	-17%	-17%	i
Cc1ccccc1/C=N/Nc1ccnc2cc(Cl)ccc12	10µM*	-103*	-103%	22µM*	·
CC1(C)CC(=O)c2c(C(F)(F)F)nn(-c3ccc(C(N)=O)c(NC4CCC(O)CC4)c3)c2C1 (stereo unspecified)	·	·	·	0.097µM*	·
CC(Oc1ccc(F)cc1)C(=O)N1CCC(c2nc3ccccc3s2)CC1 (stereo unspecified)	?	·	13µM*	?	?
FC(F)(F)c1ccccc1Cc1c(C2CCCCC2)nc2ccc(Cl)cn12	?	-21	-31%	?	18µM*
COc1ccccc1NC(=O)c1cc2n(n1)C(C(F)(F)F)CC(c1ccc3c(c1)OCO3)N2 (stereo unspecified)	?	?	-3%	-27%	i
O=C(O)CCCCCC(=O)NN=C1CCCC1	·	·	·	-10%	·
COC(=O)[C@@]1(Cc2ccc(F)cc2)[C@H]2c3cc(C(=O)N(C)C)n(Cc4ccccc4)c3C[C@H]2CN1C(=O)c1ccccc1	?	-22	1%	?	?
O=S(=O)(c1ccc(F)cc1)c1nc(-c2ccco2)oc1Nc1ccc(F)cc1	-3%	?	-7%	11%	i
COc1ccc(CCNC(=O)CCc2c(C)c3cc4c(C)coc4c(C)c3oc2=O)cc1OC	-27%	·	-9%	·	·
c1ccc(COc2ccc(CNCc3cccnc3)cc2)cc1	-31%	-63*	-35%	8%	?
CCOC(=O)CNC(=S)N(Cc1ccccc1)Cc1cccs1	-14%	-5	-5%	-24%	i
Cc1ccc(-n2nnnc2SCC(=O)N(CC(C)C)c2c(N)n(CC(C)C)c(=O)[nH]c2=O)cc1	-1%	-52*	-4%	-5%	i
NC(=S)N/N=C/c1cccc(Br)c1	4%	-17	-16%	-27%	i
C=CCNc1nc(NCc2ccc(NC(C)=O)cc2)c2sc(-c3ccccc3)cc2n1	?	?	11µM*	?	32µM*
O=C(COc1ccc(Cl)cc1)Nc1ccc2nc(SCC(=O)N3CCCC3)sc2c1	?	·	-24%	·	·
O=C(Sc1ccc(Cl)cc1)c1ccccn1	-8%	-83*	-31%	-7%	i
FC(F)(F)c1ccc(CSc2ccccn2)cc1	-3%	-61*	-21%	-13%	i
Cn1nnnc1Sc1ncnc2scc(Br)c12	2.2µM*	·	-37%	18µM*	i
Cc1ccc2cc3cc(C(=O)NCCCN4CCCCCC4)oc3nc2c1	0%	0	-17%	0%	i
CCOc1ccc(N(CC)S(=O)(=O)N2CCCC(C(=O)NCc3ccccc3Cl)C2)cc1 (stereo unspecified)	?	·	-17%	·	·
Nc1cc([N+](=O)[O-])cc(N)c1N	-4%	·	1%	·	·
SMILES	TGFb inhibitor	IL1B secr inh	HepG2 tox	ATXN2 expr inh	ATXN viability
O=P(O)(O)C(O)(Cc1cccnc1)P(=O)(O)O	·	·	·	8%	i
O=C(NCc1ccc(Cl)cc1)c1ccc(CSc2nc3ccncc3[nH]2)cc1	?	-74*	-19%	-5%	i
Cc1cc(=O)n2cccc(O)c2n1	14%	-57*	-16%	-48%	i
CC(=O)Nc1ccc2nc(-c3ccc(Br)o3)[nH]c2c1	-4%	?	-4%	39%	i
CCCCCCN1C[C@H](n2cc(COC(=O)c3ccccc3)nn2)[C@@H](O)C[C@@H]1c1ccc(C)cc1	?	25	10µM*	?	?
Oc1ccc(/C=N/Nc2nc(-c3ccc(Cl)cc3)cc(C(F)(F)F)n2)cc1	?	-99*	-100%	?	?
CC1(C)Cc2c(sc(NC(=O)c3ccc4ncsc4c3)c2C(N)=O)C(C)(C)N1	?	-215*	-37%	·	i
COc1ccc(C(=O)NC(C(=O)N2CCN(C/C=C/c3ccccc3)CC2)C(C)C)cc1 (stereo unspecified)	-7%	-25	-10%	·	i
COc1ccc2oc(-c3ccc(NC(=O)c4ccc(Cl)cc4Cl)cc3)nc2c1	?	·	-35%	0%	i
CCCCC/C=C\CCC(=O)N[C@H]1[C@H](Oc2c3cc4cc2Oc2ccc(cc2Cl)[C@@H](O[C@@H]2O[C@H](CO)[C@@H](O)[C@H](O)[C@H]2NC(C)=O)[C@@H]2NC(=O)[C@H](NC(=O)[C@@H]4NC(=O)[C@H]4NC(=O)[C@@H](Cc5ccc(c(Cl)c5)O3)NC(=O)[C@H](N)c3ccc(O)c(c3)Oc3cc(O)cc4c3)c3ccc(O)c(c3)-c3c(O[C@H]4O[C@H](CO)[C@@H](O)[C@H](O)[C@@H]4O)cc(O)cc3[C@@H](C(=O)O)NC2=O)O[C@H](CO)[C@@H](O)[C@@H]1O	·	·	·	·	i
O=c1c(Br)ccc(Br)cc1Br	1.6µM*	-100*	4µM*	6µM*	7.5µM*
COc1ccc(-c2cc(C(F)(F)F)n3nc(C(=O)N4CCCCC4)cc3n2)cc1	-1%	-53*	5%	-20%	i
Fc1ccc(Nc2nc(SCc3ccccc3F)nc3ccccc23)cc1	?	·	-104%	·	·
O=C(c1cccs1)N1N=C(c2ccccc2)CC1c1ccccc1O (stereo unspecified)	?	-79*	-52%	5%	i
CCOC(=O)c1c(CN(C)C)oc2cc(CN(C)C)c(O)c(CSc3ccccc3)c12	38%	-50*	-22%	-13%	i
Cn1cccc1-c1cc(C(=O)N/N=C/c2cccc(O)c2)[nH]n1	-6%	-70*	-23%	11%	i
O=C(Nc1ccc2c(c1)OCO2)C1Cc2c(-c3ccc4c(c3)OCO4)ccnc2O1 (stereo unspecified)	?	-2	-42%	?	?
S=c1ncc2n[nH]nc2[nH]1	2%	·	-51%	·	·
NC(CSC(c1ccccc1)(c1ccccc1)c1cccc2ccccc12)C(=O)O (stereo unspecified)	0%	-50*	7%	3%	i
O=C(Cc1ccc(Cl)c(Cl)c1)Nc1cccc(S(=O)(=O)N2CCOCC2)c1	-9%	-80*	-29%	-17%	i
Cc1noc(C)c1C(=O)Nc1nc(C23CC4CC(CC(C4)C2)C3)cs1	-3%	-58*	-77%	-12%	i
CC(C)(C)c1ccc(C(=O)NNC(=O)c2ccc(Cl)cc2)cc1	5%	7	-3%	3%	i
O=C(/C=C/c1ccc(Br)cc1)c1ccco1	?	-108*	-60%	-25%[11.3 µM]	i
COc1cc(C(=O)Oc2cccc(Nc3ncnc4ccccc34)c2)cc(OC)c1OC	?	-95*	-23%	?	?
